In all, about 9,900 sequences were measured (“r (bound/input frequency ratio)”: median about 0.7, highest 2% from about 6.5 on). This is one part of a sample in which the highest values are shown more often than they occur.
B1: ENSMUSG00000031028.55|Tub (ssRNA)
RNA: GGGAGUUCUACAGUCCGACGAUCGCUUCGAUAUCCGCAUGCUAUGUGCCCCAAGGUCAACACACAUGCCCAGUCCUGGGUCAGUCCCCUGCUGCAGUGGUGUUAUCACACCGGAAAGCCUCUUCACCUGGAGGUACAGAGGGAGAGGAAGCACAAGCCUGGCUGCUGUGGCUCAGCCAUCCACUCAGCCUACGAGUCAGAGACAGUGGGUGUCCCGGGAAGCAGGGGUACAGUGAGUGUGUGUGUAUGUACAGGGCACUCAAGCUGUAUGUAGAAAAAGCUCUGGUGGUCAGCAGAAAGCACUCUCUUGCGGUCGCACUAGUGUGGAAUUCUCGGGUGUCAAGG
B2: ENSMUSG00000042529.483|Kcnj12 (ssRNA)
RNA: GGGAGUUCUACAGUCCGACGAUCGCUUCGAUAUCCGCAUGCUAUCUCUUUGAAUGCUACUGUGUUGAGAUGUGCGUCUCACUGGCCUCUGCCUGCCUCUCCCGCCUGCGGAGCACUUACACUUCCUGGGGCCCCUGCAGCUGGACCAUGUACAGGGCUCCCUGGGGCUUGUCCUCAGGGGCAGAGAAGGACAUGGUGGCAGCAGCACUGAGAACAGGAGCAUGGCCUCUCUCAGACCCCAGGGCAGUCAUUCAGUCUUUUCCAUGGACACUCCCCACCGCUCCACAUACUGCCUCCGCCUCAUCUCUUGCGGUCGCACUAGUGUGGAAUUCUCGGGUGUCAAGG
B3: ENSMUSG00000061578.627|Ksr2 (ssRNA)
RNA: GGGAGUUCUACAGUCCGACGAUCGCUUCGAUAUCCGCAUGCUAAGGGAGCAACCUAUAGGAAAUGCAAAGGCUUAGAGGGGACGGACAGCUCCCUGACCCUGGAUGGCCAGGAAUGGUGCUAGCUAGGGUGUGAGCCAAGCCCUUGAGGCUACUGUGAGUUAUGAGAUGUGUCCAACCCUCAGCCCACAGACUGCAUAUGCCCCAGGACAGCUGUGAAGGUGACCCAAUACAAAAUCGUAAACUAACUUAAAACCAUUAAGGGUUUUUGUUUUGUUGUUGUUUGCUGGCUUUUUGUUUUUUGGCUCUUGCGGUCGCACUAGUGUGGAAUUCUCGGGUGUCAAGG
B4: ENSMUSG00000042529.54|Kcnj12|94:101;234:238 (ssRNA)
RNA: GGGAGUUCUACAGUCCGACGAUCGCUUCGAUAUCCGCAUGCUAGCAAGGAGGUGACUUCUUGGGGUAGGGUUGCUCAGGAGUUAGGGACUCUGCUGGAGGCCUUAGGUGCAGGUCCCAGCCCCGGUGGGAGGAGGCACACAUACUACACUUCAUUGGUUUUUAACUUGGGCAAGACUGUUUACAAACAAAAACAAACAAACAAACAAUCAAAAAAAAAACCCACCCCACAAAACACAAGAAAACAUUAACAGGUGGUUCAAUUUUUAAAAUUCCUGCACACGGGACAGUUGGAAUUCUACUCACUCUUGCGGUCGCACUAGUGUGGAAUUCUCGGGUGUCAAGG
B5: ENSMUSG00000042529.244|Kcnj12|181:185 (ssRNA)
RNA: GGGAGUUCUACAGUCCGACGAUCGCUUCGAUAUCCGCAUGCUAAGAUAGGCUGGCUCCCAGGCACCUUGCUUCAGAUUCCAUGCUAAUUUCUAAUCUAGGAGAUUCCCCUAGGACCCGCUGCAGAGGCAUGGGCUCCUCUGUGGUCCUGGCCAGACCUCUGCCCCCAAAUCUCACUGACUGUUCUAGCCUUGGCCUUGGGGCCUAAGGGUGCAUUCAGCCUGGCACACCUUACCUGCCACUCACCUCUCUAUCUAGUUGUCGAGUCUAGGGAAGGGCAGAGGGUGGGUCCUGGCCACUGGGUGCUCUUGCGGUCGCACUAGUGUGGAAUUCUCGGGUGUCAAGG
B6: ENSMUSG00000031028.132|Tub|108:112;184:189 (ssRNA)
RNA: GGGAGUUCUACAGUCCGACGAUCGCUUCGAUAUCCGCAUGCUAGGGGAUGAUAGGAGUCAUCCAGUAGACUCCCUACAUCAGGGCUCUCAGCAGCCCCAGCACAACACCUAUGACACACACACAGGAUCUAGGUCACCAUUCAAGUAAUGCAUACCUUCAGGAAGAAUGUCCUCUCUGGGAAGACUCAGCUCCCAUUAUUGCCAGCAUGCCAUGAUCAGUGAGGGCACACACCCAUGCUUAGGGGGAUGGCGCAGGGUGAGGGGAGCAGAGGAUAUUUUAGGGCCACAAGAGCUCAGAGGUAGCUCUUGCGGUCGCACUAGUGUGGAAUUCUCGGGUGUCAAGG
B7: ENSMUSG00000032194.60|Kank2 (ssRNA)
RNA: GGGAGUUCUACAGUCCGACGAUCGCUUCGAUAUCCGCAUGCUAAGGGGGGGCAAGAAGAGAAAAUACUGUAUUCUUGAGUCAUUGUUAGGGGAUGGGAGGGGUCAGAAUUCAGUUGCUAAAUUUGAAUGUCACUGGAAUGUUACAGUGUCUAUUGUCUCCUCAUCUUUACAGCAGGUCUCCACAAAGCCUGCUCACCACCCUUUGUCACCUCAUUUCAUUGUCUAGUGUACAAUAGGGUCUUGUCCACUGCCCUCCACCUCCAGACUGUGUCUUCAGGGCCUGGGGUGUCUCUUGUGAUUGCUCUCUUGCGGUCGCACUAGUGUGGAAUUCUCGGGUGUCAAGG
B8: ENSMUSG00000061578.444|Ksr2 (ssRNA)
RNA: GGGAGUUCUACAGUCCGACGAUCGCUUCGAUAUCCGCAUGCUAAAUCCUUCAAGACAGAAGUUUCAGAGGGGAUAGUUCCUUCUAACCUUGUACUGGGACAUCAUCUAUGUCCCCAUCCCCAGAGCUGAAUUAGAGACACCAAGUAGCCUCUUGGGUUGUUUUGUGGGGUGUUCCCCUUGCUGGUCAAAGGAGUGGAAAGCCACCUUGCUGUAAAUGCUCUUGUUUUCUGUAGCAAUCUUGAACUCUUUUUUUUUUUUGUUCGUUUGUUUGUUUGUUUGUUUGUUUGUUUUUUCAAGACAGGGCUCUUGCGGUCGCACUAGUGUGGAAUUCUCGGGUGUCAAGG
B9: ENSMUSG00000058297.11|Spock2|185:189;193:206;215:226;240:246;255:260 (ssRNA)
RNA: GGGAGUUCUACAGUCCGACGAUCGCUUCGAUAUCCGCAUGCUAUGAGGCGGGUGAGGCAGAUGAUGGAGGCUACAUCUGGUAGAUAGCCCUCGACGGCCUCGGCAGGCCAGGGUGCCGACGGCCAGAAAGACAGGCCAGAAGAGACCUGGACAACAGCAGGCAACUUAGCAAAUGGAUCCGGAAGUCAGUGCGGAGGACCCUGGCUCCAGUGGGGGAGGACUGGGGACACACGCUACACACAUACACACAUAUGAGAACACACACAUACAUGUGAGAUGUGACACACACAUGUGAGAACACACCUCUUGCGGUCGCACUAGUGUGGAAUUCUCGGGUGUCAAGG

These binders were tested against TDP-43 (Homo sapiens, UniProt Q13148 1-414) (assay: RNA Bind-n-Seq with designed 260-mer pool; 25 mM Tris-HCl, 150 mM KCl, 3 mM MgCl2, BSA (printed 500 mg/mL), 20 units/mL SUPERase IN; pH not stated; 500 nM RNA pool, 1 h, 4 C; TDP-43 5, 50, 500 nM; high values mean tight binding). Conditions: protein: recombinant; tags: SBP (GST cleaved off with PreScission; pGEX-GST-SBP).
Sequence of TDP-43 (Q13148 whole entry): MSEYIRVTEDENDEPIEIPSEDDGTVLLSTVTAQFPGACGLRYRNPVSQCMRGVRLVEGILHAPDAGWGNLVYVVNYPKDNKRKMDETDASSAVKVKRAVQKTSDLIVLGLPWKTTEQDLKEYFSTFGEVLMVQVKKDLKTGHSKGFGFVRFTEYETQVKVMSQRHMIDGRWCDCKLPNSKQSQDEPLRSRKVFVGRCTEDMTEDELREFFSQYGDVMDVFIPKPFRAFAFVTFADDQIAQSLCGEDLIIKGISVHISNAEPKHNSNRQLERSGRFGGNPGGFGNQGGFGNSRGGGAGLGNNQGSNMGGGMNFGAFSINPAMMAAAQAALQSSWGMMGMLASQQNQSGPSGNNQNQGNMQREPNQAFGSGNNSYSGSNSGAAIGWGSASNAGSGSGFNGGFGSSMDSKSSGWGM
Procedure, shortened: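 Duplicate measurements used two independent batches of recombinant SBP-tagged TDP-43, which was captured on streptavidin beads at 5, 50 or 500 nM. The beads were incubated with 500 nM of an in vitro-transcribed 260-nt 3′ UTR oligo pool for 1 h at 4 °C in 25 mM Tris-HCl, 150 mM KCl, 3 mM MgCl2, BSA and SUPERase IN. After washing, biotin elution, reverse transcription, PCR amplification and sequencing, binding was expressed as R: each oligo's normalized read abundance in the bound sample over its abundance in input.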

Row | Binder | binding signal
1 | B1 | 0.773 R (bound/input frequency ratio)
2 | B2 | 0.21 R (bound/input frequency ratio)
3 | B3 | 0.542 R (bound/input frequency ratio)
4 | B4 | 0.46 R (bound/input frequency ratio)
5 | B5 | 1.24 R (bound/input frequency ratio)
6 | B6 | 0.891 R (bound/input frequency ratio)
7 | B7 | 2.47 R (bound/input frequency ratio)
8 | B8 | 2.36 R (bound/input frequency ratio)
9 | B9 | 2.53 R (bound/input frequency ratio)
